The values that follow come from PubChem BioAssay.

The structures appear in SMILES notation. Values without a mark were called inactive. How the calls were made is not given here.

The inhibition is the percentage by which the read-out fell short of the control.

In this experiment the target is Pantothenate synthetase (Mycobacterium tuberculosis (strain ATCC 25618 / H37Rv)) (UniProt P9WIL5). The experiment is described as follows: Coupled enzyme confirmation of inhibitors against recombinant Mtb PanC (AID 375).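 Further: 0% = full reaction with vehicle and 100% = no enzyme background.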 The following applies: coupled enzyme assay; at 10 µM, active compounds read high.
Chain of Pantothenate synthetase (Mycobacterium tuberculosis (strain ATCC 25618 / H37Rv)) (P9WIL5 whole entry, looked up): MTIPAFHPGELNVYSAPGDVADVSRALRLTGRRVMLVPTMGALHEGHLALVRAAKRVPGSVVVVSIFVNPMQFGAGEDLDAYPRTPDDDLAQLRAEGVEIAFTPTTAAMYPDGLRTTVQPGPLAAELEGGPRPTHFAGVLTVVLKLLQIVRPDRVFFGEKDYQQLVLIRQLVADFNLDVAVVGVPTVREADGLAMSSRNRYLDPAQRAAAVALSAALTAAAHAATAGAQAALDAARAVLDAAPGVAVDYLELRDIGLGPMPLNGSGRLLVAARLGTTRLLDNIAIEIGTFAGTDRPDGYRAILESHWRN
Regarding `O=C(NCC(=O)N(Cc1cccs1)C(C(=O)NC1CCCC1)c1ccncc1)c1ccco1` (configuration not stated), the inhibition is 4%. Regarding `Cc1nnc(SCC(=O)Nc2c(Cl)cccc2Cl)[nH]c1=O`, the inhibition was 0%. Take `O=c1[nH]c(N2CCc3ccccc32)nc2c1CCCC2`: the inhibition was 0%.

On to `Cc1ccc(OCC(O)CN2C(=O)NC(C)(C)C2=O)cc1C` (configuration not stated), for which the inhibition is 2%. Regarding `COc1ccc(CNc2nc3nc(C)c(Cl)c(C)n3n2)cc1OC`, the inhibition is 6%. `CCCCOc1ccc(-c2nnn(CC(=O)Nc3ncc(CC(=O)OCC)s3)n2)cc1`: the inhibition was 2%. For `Cc1nc2ccccc2c2c1C(=O)N(CCC1=CCCCC1)C2=O` the value was 9%; for `COCCNC(=O)CN1C(=O)CSc2ncccc21`, 0%.

With `O=C(CSc1nccn1Cc1ccccc1)Nc1nccs1`, the inhibition was 0%. Regarding `O=C(O)c1cc(-c2ccccc2Cl)n[nH]1`, the inhibition is 2%. For `COc1ccc2c(=O)c3c(=O)n(Cc4ccco4)c(C(C)C)nc3oc2c1`, the inhibition was 0%. For `COc1cc(C2C(C#N)=C(N)Oc3cc(N)ccc32)cc(OC)c1OC` (configuration not stated), the inhibition was 2%. With `CCOc1cc(N2CCOCC2)c(OCC)cc1NC(=O)COC(=O)CCc1c[nH]c2ccccc12`, the inhibition is 0%. For `C=CCN1C(=O)C2(/C(=C(\O)c3ccc4c(c3)OCCO4)C(=O)C(=O)N2CCCOC)c2ccccc21` (configuration not stated), the inhibition was 0%. Consider `Cc1cc(C)n(-c2cc(N3CCOCC3)ncn2)n1`, for which the inhibition was 1%. Take `O=C(Nc1ccc(N2CCCC2)cc1)c1ccc(Br)o1`: the inhibition was 0%. On to `CCc1ccc(N2CC(C(=O)OCC(=O)Nc3cc(C)on3)CC2=O)cc1` (configuration not stated), for which the inhibition was 0%.
